Experimental data as given in ChEMBL document CHEMBL3433997, “St. Jude Leishmania screening dataset” (2016).

Tests used:
Assay type in all cases: functional
[1] = target: Solute carrier family 2, facilitated glucose transporter member 1 (Homo sapiens) (UniProt P11166); experiment: ST_JUDE_LEISH: Cytotoxicity at 2uM final concentration against transgenic Leishmania Mexicana promastigotes LmGLUT1 that are glucose transport deficient and complemented with the human glucose transporter GLUT1. Activity is measured by DNA content using SYBR green in vitro
Sequence of Solute carrier family 2, facilitated glucose transporter member 1 (Homo sapiens) (P11166 whole entry): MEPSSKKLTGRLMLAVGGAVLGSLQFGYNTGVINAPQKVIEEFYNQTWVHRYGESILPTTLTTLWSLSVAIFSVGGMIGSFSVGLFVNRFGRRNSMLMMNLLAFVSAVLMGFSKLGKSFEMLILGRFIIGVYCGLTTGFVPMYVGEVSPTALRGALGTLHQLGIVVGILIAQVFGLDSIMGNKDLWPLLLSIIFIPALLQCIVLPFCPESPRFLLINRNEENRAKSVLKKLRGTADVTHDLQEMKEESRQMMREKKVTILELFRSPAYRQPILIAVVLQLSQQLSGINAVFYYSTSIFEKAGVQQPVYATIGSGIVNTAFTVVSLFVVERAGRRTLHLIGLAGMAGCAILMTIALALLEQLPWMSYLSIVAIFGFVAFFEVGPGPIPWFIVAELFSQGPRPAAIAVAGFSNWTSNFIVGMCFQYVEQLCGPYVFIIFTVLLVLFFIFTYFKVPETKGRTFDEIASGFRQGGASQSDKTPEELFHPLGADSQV

[2] = target: Hexose transporter 1 (Plasmodium falciparum) (UniProt O97467); experiment: ST_JUDE_LEISH: Cytotoxicity at 2uM final concentration against transgenic Leishmania Mexicana promastigotes LmPfHT that are glucose transport deficient and complemented with the Plasmodium falciparum hexose transporter. Activity is measured by DNA content using SYBR green in vitro
[3] = target: Glucose transporter (Leishmania mexicana) (UniProt O61059); experiment: ST_JUDE_LEISH: Cytotoxicity at 2uM final concentration against transgenic Leishmania Mexicana promastigotes LmGT2 that are glucose transport deficient and complemented with the L. Mexicana glucose transporter 2. Activity is measured by DNA content using SYBR green in vitro

Question: For `CN(Cc1ccc(NC(=O)NC2CCN(C(=O)/C=C/c3ccc(Cl)c(Cl)c3)CC2)cc1)C1CCOCC1`, which inhibition [1] is on record?
Answer: 1.63%

Question: And the inhibition [2]?
Answer: -3.08%

Question: And the inhibition [3]?
Answer: 3.44%

Question: What does the source list for `O=C(Nc1cccc(-c2nn3ccccc3c2-c2ccnc(Nc3ccccc3)n2)c1)c1c(F)cccc1F`?
Answer: inhibition [1]: 0.96%; inhibition [2]: 5.19%; inhibition [3]: 1.51%

Question: For `Cc1cc(NC(=O)NCCN2CCC(NC(=O)c3cccc(Br)c3)C2)c2ccccc2n1` (configuration not stated), which inhibition [1] is on record?
Answer: 0.36%

Question: And the inhibition [2]?
Answer: 0.24%

Question: And the inhibition [3]?
Answer: 2.62%

Question: Which inhibition [1] does the source give for `COCCN1CCC(NCC(C)(C)c2nc(-c3ccc(Cl)c(O)c3)c(-c3ccncc3)[nH]2)CC1` here?
Answer: 4.86%

Question: And the inhibition [2]?
Answer: 8.59%

Question: What about the inhibition [3] of the same molecule?
Answer: 6.49%

Question: Which inhibition [1] does the source give for `COc1ccc(NC(=O)c2ccc3cc4ccccc4cc3c2)cc1N1CCN(C)CC1` here?
Answer: 0.49%

Question: What about the inhibition [2] of the same molecule?
Answer: -0.55%

Question: And the inhibition [3]?
Answer: 0.74%

Question: For `Cn1cc(CN2CCC(OC(c3ccccc3)c3ccc(Cl)cc3)CC2)cn1` (configuration not stated), which inhibition [1] is on record?
Answer: 4.78%

Question: And the inhibition [2]?
Answer: 1.66%

Question: And the inhibition [3]?
Answer: -0.63%

Question: `CNC(=O)c1cc(S(=O)(=O)Nc2ccc(OC)cc2)cs1` was tested. Which inhibition [1] did it give?
Answer: 0.48%

Question: And the inhibition [2]?
Answer: 0.9%

Question: And the inhibition [3]?
Answer: 2.1%

Question: Which inhibition [1] does the source give for `O=C(NC1CCN(Cc2ccccc2)CC1)c1ccc(-c2nc3cc(Cl)c(F)cc3[nH]2)cc1` here?
Answer: 1.14%

Question: And the inhibition [2]?
Answer: 0.15%

Question: What about the inhibition [3] of the same molecule?
Answer: 2.45%

Question: What does the source list for `O=c1[nH]ccc2nc(N[C@@H]3CCNC3)nc(Nc3cccc(S(=O)(=O)N4CCOCC4)c3)c12`?
Answer: inhibition [1]: 2.94%; inhibition [2]: 3.93%; inhibition [3]: 0.85%

Question: Which results are given for `CCNc1cc(C(=O)N[C@@H](Cc2ccccc2)[C@H](O)CN[C@@H](C)c2cccc(OC)c2)cc(N2CCCC2=O)c1`?
Answer: inhibition [1]: 3.36%; inhibition [2]: 2.81%; inhibition [3]: 3.09%

Question: How did the inhibition [1] turn out when `CCc1c(CCNCCc2cccc(CCNCCc3ccc(OC)c(OC)c3CC)c2)ccc(OC)c1OC` was run?
Answer: 2.06%

Question: And the inhibition [2]?
Answer: -1.49%

Question: What about the inhibition [3] of the same molecule?
Answer: 0.27%

Question: Which results are given for `COc1ccccc1-n1c(-c2ccc3ccccc3c2)csc1=NC(=O)c1ccccc1`?
Answer: inhibition [1]: 0.68%; inhibition [2]: -0.46%; inhibition [3]: -4.04%

Question: `O=[N+]([O-])c1ccc(C=NNc2nc3ccccc3[nH]2)cc1` was tested. Which inhibition [1] did it give?
Answer: -0.91%

Question: What about the inhibition [2] of the same molecule?
Answer: 0.53%

Question: What about the inhibition [3] of the same molecule?
Answer: -0.44%

Question: How did the inhibition [1] turn out when `COc1cccc2c(NN=Cc3ccccc3F)ccnc12` was run?
Answer: 7.43%

Question: And the inhibition [2]?
Answer: 7.62%

Question: What about the inhibition [3] of the same molecule?
Answer: 2.85%
